# Test results taken from PubChem BioAssay AID743088 (The Scripps Research Institute Molecular Screening Center, 2013).
# Values without a mark were called inactive.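 The calls were made as follows: active = binding inhibited by at least 50%, or stimulated by at least 50%, shown as inhibition of -50% or lower; inactive = the rest.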
# Tested on: Imidazoline I2 Central
# Assay: off-target binding across receptor panel, profiling panel, selectivity assay for AVPR1a antagonist project, biochemical, Panlabs HitProfilingScreen (AID 743088)
# Details: Panlabs radioligand binding panel, 30 targets, at 10 µM, stronger effect = higher value
smiles,measurement,value
O=C(C1CCN(c2ccc(Cl)cn2)CC1)N(CC1CC1)c1ccc(Cl)cc1,inhibition of binding,27%
